# DT40 TDP1 no CPT: qHTS for Inhibitors of human tyrosyl-DNA phosphodiesterase 1 (TDP1): qHTS in cells in absence of CPT; hit rate 15% among 420,000; DT40 Tdp1-/- hTDP1 cells, no CPT, ATP luminescence, 48 h; Potency, µM (highest dose often 46.2 µM), inactives show top-dose activity change, negative = growth inhibition, usual class: inhibitors; note: potency is the fitted concentration of half-maximal effect; nearly all actives have a fitted effect of over 55% in size
#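 Camptothecin absent (DMSO only). Human TDP1-complemented DT40 knockout cells, 400 cells/well, 37 °C for minimum 48 hr; ATP measured via CellTiter-Glo, 30 min dark incubation, luminescence.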
# DT40 TDP1 CPT: growth inhibition of DT40 Tdp1-/-;hTDP1 cells with camptothecin (screen for TDP1 inhibitors); chicken DT40 Tdp1-/-;hTDP1 cells + 20 nM CPT, ATP luminescence, 48 h; Potency, µM (top dose mostly 46.2 µM), for the others: top-dose activity change, negative = growth inhibition, hits mostly inhibitors; hit rate 12% among 420,000; AID 686979; note: potency is the fitted concentration of half-maximal effect; nearly all actives have a fitted effect of over 55% in size
#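 Chicken DT40 Tdp1-/- cells stably complemented with human TDP1 were seeded at 400 cells/well in medium containing 20 nM camptothecin, exposed to pin-transferred compounds, and grown at 37 °C for at least 48 hr. Viability was read as ATP luminescence.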
# HT1080 IDH1KD tx: toxicity to HT-1080 IDH1 knockdown cells (counter line). HT-1080 IDH1 knockdown viability, ATP luminescence, 48 h. Potency, µM (highest dose often 46.1 µM), for the others: top-dose activity, negative = toxicity, hits mostly cytotoxic. hit rate 2% among 360,000;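 note: potency is the fitted concentration of half-maximal effect; 0% = DMSO wells and -100% = cell-free medium wells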
#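 CellTiter-Glo luminescence after 48 h compound exposure at 37 degrees C of IDH1-knockdown HT-1080 cells in 5% FBS RPMI. %Activity scaled between DMSO wells and cell-free media wells, with curves fitted and assigned curve classes.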
# IL1B secr inh: inflammasome signaling inhibition, IL-1 beta readout. activity change, % at 57.5 µM. hit rate 4.7% among 360,000. THP-1 LPS/ATP IL-1B secretion, AlphaLISA, 16 h; stronger effect = lower value; in the data active = activity change below about -50%; inconclusive = mostly about -30% to -49%
#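 THP-1 cells pretreated 1 hr with compounds (up to 57.5 uM final), then stimulated with LPS (250 ng/mL final) plus ATP (1.25 mM final); secreted IL-1B measured by AlphaLISA after 16 hr, decreased signal indicating inhibition.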
# HT1080NT lethal: kills 2HG-producing HT-1080-NT fibrosarcoma cells; HT-1080-NT fibrosarcoma viability, CellTiter-Glo ATP luminescence, 48 h; Potency, µM (top dose mostly 46.1 µM), for inactives: at the top dose activity, negative = less viability, usual class: cytotoxic; hit rate 1.6% among 360,000;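 note: NT is the 2HG producing partner of a matched IDH1 knockdown line; potency is the fitted concentration of half-maximal effect; 0% = DMSO-treated cells and -100% = media-only wells without cells; nearly all actives have a fitted effect of over 55% in size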
#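 A 48-hour cytotoxicity screen used HT-1080-NT cells plated 2 hours before compound delivery. ATP-based CellTiter-Glo luminescence measured viability, normalized to DMSO and no-cell controls.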
# Active calls of the source: *; ? = inconclusive; / = not tested or not shown; [ ] = dose if it differs, or a comment. A selection: hits, their analogues and other compounds. The true share with any hit is near 19%. Unless noted, calls come from the whole dose curve; as a rule, active = well fitted curve in the direction sought with a large enough effect; inconclusive = small, poorly fitted or top-dose-only effect, or another doubt; inactive = no such curve, though single readings can be large; an effect the other way counts as inactive or inconclusive. Unless noted, % is set by controls: 0 for no effect and ±100 for the full control effect.
SMILES,DT40 TDP1 no CPT,DT40 TDP1 CPT,HT1080 IDH1KD tx,IL1B secr inh,HT1080NT lethal
COc1ccc(C2CC(c3ccc(Br)cc3)=NN2C(=O)CN2CCCC2)cc1 (centres undefined),12µM*,?,?,-62*,?
CCCCCC(=O)Cc1cc(O)cc(O)c1C(=O)Oc1cc(CC(=O)CCCCC)c(C(=O)O)c(OC)c1,5%,-8%,/,/,/
CCOc1ccc(S(=O)(=O)N2CCN(c3ccccc3F)CC2)c2cccnc12,16µM*,21µM*,-11%,0,-2%
Cn1c(C(=O)N2CCCC(C(=O)NCc3ccc4c(c3)OCO4)C2)cc2sccc21 (centres undefined),23µM*,?,0%,3,16%
CCC(CC)NC(=O)c1nn(Cc2ccccc2)c(=O)c2ccccc12,?,-13%,-16%,9,8%
S=C(NCCCc1cnc[nH]1)NCCCN(Cc1ccc(Cl)cc1)c1ncc(Br)cn1,7.9µM*,13µM*,/,/,/
Cc1cccc(C)c1NC(=O)COC(=O)CCC(=O)c1cccs1,-2%,10%,16%,33,14%
C/C=C(/C)C(=O)Nc1cccc(C2=NOC3(C2)C[C@H](C(N)=O)N(C(=O)COc2ccc(Cl)cc2)C3)c1 (some centres undefined),?,?,16%,-19,6%
CCCN1C/C(=C/c2ccc3c(c2)OCO3)C(=O)/C(=C/c2ccc3c(c2)OCO3)C1,13µM*,15µM*,?,1,?
CN(C)C(CNC(=O)c1cccc(S(=O)(=O)Nc2ccc(SC(F)F)cc2)c1)c1ccccc1 (centres undefined),?,?,3%,-11,2%
CCN(CCCNC(=O)c1cc2cc3cc(OC)ccc3nc2s1)c1cccc(C)c1,?,-26%,/,/,/
O=C(Cc1ccc(S(=O)(=O)N2CCOCC2)s1)N(Cc1ccccc1)c1ccccc1,21µM*,?,5%,-7,4%
CC(NC(=O)c1ccco1)C(=O)N1CCN(S(=O)(=O)c2ccccc2C#N)CC1 (centres undefined),-1%,6%,-1%,16,10%
Cc1nc2ccccc2c(=O)n1NC(=O)c1ccccc1Br,-3%,12%,2%,2,3%
CC/C=C/C(=O)N1CC2(CC(c3cccc(NC(=O)CCCCC)c3)=NO2)C[C@H]1C(N)=O (some centres undefined),0%,6%,2%,-7,0%
CC(C)CC(OC(=O)c1nsc(Cl)c1Cl)C(=O)NCC1CCCO1 (centres undefined),8%,-5%,6%,16,18%
CCN(CCCNC(=O)c1cc(Nc2ccc(OC)cc2OC)nc2ccccc12)c1cccc(C)c1,15µM*,21µM*,/,/,/
Cc1ccccc1N1C(=O)C2C3CC(=O)C(c4ccccc43)C2C1=O (centres undefined),-26%,-14%,-3%,19,-7%
CCOc1ccc(N(C)C(=O)C2CCN(S(=O)(=O)c3c(C)noc3/C=C/c3ccc(C)cc3)CC2)cc1,5.8µM*,4.1µM*,/,/,/
O=c1cc2oc3cc(O)c(O)cc3c(-c3ccccc3[N+](=O)[O-])c-2cc1O,23µM*,21µM*,21µM*,-7,15µM*
COc1ccc(N2CCN(C3CCCN(C(=O)CCN4CCCCO4)C3)CC2)cc1 (centres undefined),24%,9%,25%,-2,?
CN(Cc1ccc(OCC(O)CN(C)Cc2ccccc2)cc1)Cc1nccn1C (centres undefined),?,?,-6%,-11,-9%
Cc1ccc(CNC(=O)CCCn2c(=O)c3ccccc3n(Cc3ccc(Cl)cc3)c2=O)cc1,-26%,-8%,/,/,/
Cn1c(=O)c2cc(NC(=O)NCCc3ccccc3)ccc2n1Cc1cccc(C(F)(F)F)c1,23µM*,?,?,-10,?
CNc1nc2c(N)ncnc2n1[C@H]1O[C@@H](CO)[C@H](O)[C@@H]1O,?,?,-15%,-13,-10%
SMILES,DT40 TDP1 no CPT,DT40 TDP1 CPT,HT1080 IDH1KD tx,IL1B secr inh,HT1080NT lethal
COc1ccc(NC(=O)C2Cc3c(-c4ccc5c(c4)OCO5)ccnc3O2)cc1OC (centres undefined),8.2µM*,9.2µM*,16µM*,-7,?
COc1cc(/C=C(\CCC(=O)O)c2nc3ccccc3s2)ccc1OCC(=O)Nc1c(Cl)cccc1Cl,?,16µM*,6%,0,4%[9.24 µM]
COc1ccccc1C(=O)NCC(c1cccnc1)N1CCc2ccccc2C1 (centres undefined),21µM*,23µM*,/,/,/
CSCCC(=O)N1CCCC(N2CCN(c3cccc(C(F)(F)F)c3)CC2)C1 (centres undefined),?,0%,-9%,0,0%
O=C(Nc1ccc2c(c1)OCO2)c1cc(C2CCCN(C(=O)C3CCCCC3)C2)on1 (centres undefined),?,23µM*,?,-22,-26%
Cc1ccc2nc(-c3ccc(NC(=O)COc4ccccc4)cc3)sc2c1,-13%,-11%,/,/,/
COc1ccccc1N1CCN(C(=O)c2cc(-c3ccc(Cl)cc3)on2)CC1,?,22µM*,-15%,0,-6%
COc1ccc(C2c3c(ncn(CCCN4CCOCC4)c3=N)Oc3ccc4ccccc4c32)cc1OC (centres undefined),13µM*,23µM*,-29%,0,0%
CC(C)OC(=O)c1ccc(N2CCN(c3ccccc3F)CC2)nc1,18µM*,?,-20%,19,-17%
COc1ccccc1NS(=O)(=O)c1ccc(C(=O)N2CCCCCC2)cc1,13µM*,18µM*,4%,6,-4%
CC(C)NC(=O)Nc1ccc2c(c1)C(=O)N([C@H](C)CO)C[C@H](C)[C@@H](CN(C)Cc1ccc(C(F)(F)F)cc1)OCCCC[C@H](C)O2,?,21µM*,-28%,?,8%
CSc1nnc2c3ccccc3n(Cc3ccccc3)c2n1,?,?,-3%[9.24 µM],-15,-2%
COc1ccc(S(=O)(=O)N2CCCCCC2)cc1C(=O)N(C)Cc1ccco1,18µM*,26µM*,3%,-1,0%
Cc1cc(C)cc(NC(=S)Nc2cccc3cnccc23)c1,?,-4%,-8%,-18,2%
O=C(NC(c1ccccc1)c1ccccc1)C1CCCN(S(=O)(=O)c2cnc[nH]2)C1 (centres undefined),-10%,-26%,8%,-5,3%
CCOc1c(Cl)cc(CNC(C)(C)CC(C)(C)C)cc1OC,21µM*,?,?,-12,?

# Screens (PubChem BioAssay)
